Reference: PubChem BioAssay (NCI)
Several values for one entry are separate records, joined by “and”; a condition that tells them apart may be missing. Equal entries are not always repeated. About 83,000 compounds went through this panel and 20% of them were active in at least one assay; those are over-represented in the sample as a whole.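 Compound tested at a single concentration for 48 hours in 96-well plates; a percent growth value below 10 was scored as active.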 Activity calls are given as the source filed them.

Legend:
Experiment in all cases: NCI-60 one-dose screen, 48 h (100 = growth as untreated, 0 = no growth, -100 = all killed)
Conditions in all cases: 10 µM unless noted
HCT-15 colon = system: HCT-15 colon
HT29 colon = system: HT29 colon
SNB-75 CNS = system: SNB-75 CNS
SNB-19 CNS = system: SNB-19 CNS
U251 CNS = system: U251 CNS
PC-3 prostate = system: PC-3 prostate
SK-MEL-5 melanoma = system: SK-MEL-5 melanoma
UACC-62 melanoma = system: UACC-62 melanoma
LOX IMVI melanoma = system: LOX IMVI melanoma
SK-MEL-28 melanoma = system: SK-MEL-28 melanoma

Measured: growth

C#Cc1nc(/C=C\CCCCCCC(=O)NO)cs1
active: SNB-75 CNS -57.7% | LOX IMVI melanoma -82%
inactive: HCT-15 colon 65.6% | HT29 colon 55% | SNB-19 CNS 71.6% | U251 CNS 70.6% | PC-3 prostate 66.9% | SK-MEL-5 melanoma 31.9% | UACC-62 melanoma 31.2% | SK-MEL-28 melanoma 54.1%

O=C1C(SCc2ccccc2)=C(Cl)CN1c1ccccc1
inactive: HCT-15 colon 95.8% | HT29 colon 106% | SNB-75 CNS 92.2% | SNB-19 CNS 96.2% | U251 CNS 101% | PC-3 prostate 109% | SK-MEL-5 melanoma 99.4% | UACC-62 melanoma 93.1% | LOX IMVI melanoma 42.8% | SK-MEL-28 melanoma 98.9%

Cc1[nH]c(C(=O)Nc2ccc(C(=O)NCC3CCNCC3)cc2OC(C)C)c(Cl)c1Cl
inactive: HCT-15 colon 93.7% | HT29 colon 40.6% | SNB-75 CNS 44.8% | SNB-19 CNS 64.2% | PC-3 prostate 61.6% | SK-MEL-5 melanoma 95.9% | UACC-62 melanoma 98.8% | SK-MEL-28 melanoma 83.9%
active: U251 CNS 8.95% | LOX IMVI melanoma 9.32%

COc1ccc(-c2cnc(NC(=O)CCCCCCNC(=O)C(O)(O)C(F)(F)F)s2)cc1
active: HCT-15 colon 4.2% | HT29 colon 0.86% | U251 CNS -46.4% | SK-MEL-5 melanoma -62.2% | UACC-62 melanoma -31.8% | LOX IMVI melanoma -89.5% | SK-MEL-28 melanoma 8.09%
inactive: SNB-75 CNS 36.8% | SNB-19 CNS 17.5% | PC-3 prostate 17.8%

COc1ccc2c(c1)c(-c1nc(N)nnc1-c1c[nH]c3ccccc13)cn2C
active: SNB-75 CNS -11.9%
inactive: HCT-15 colon 22.9% | HT29 colon 14.5% | SNB-19 CNS 31.5% | U251 CNS 24.6% | PC-3 prostate 43.4% | SK-MEL-5 melanoma 26% | UACC-62 melanoma 26.1% | LOX IMVI melanoma 33.1% | SK-MEL-28 melanoma 54.5%

Cc1ccc2c(n1)C(=O)C(Cl)=C(Nc1ccc(C(=O)OC(C)(C)C)cc1)C2=O
active: HCT-15 colon -43.9% [9.25 µM] | LOX IMVI melanoma -59.3% [9.25 µM]
inactive: HT29 colon 100% [9.25 µM] | SNB-75 CNS 83.8% [9.25 µM] | SNB-19 CNS 83.8% [9.25 µM] | U251 CNS 83.5% [9.25 µM] | PC-3 prostate 72.1% [9.25 µM] | SK-MEL-5 melanoma 87.6% [9.25 µM] | UACC-62 melanoma 87.1% [9.25 µM] | SK-MEL-28 melanoma 82.5% [9.25 µM]

O=C(CCCCCCNC(=O)C(O)(O)C(F)(F)F)Nc1nc2ccccc2s1
active: HCT-15 colon 6.75% | HT29 colon 6.91% | U251 CNS -35.4% | SK-MEL-5 melanoma -72.5% | UACC-62 melanoma -62.7% | LOX IMVI melanoma -81.3% | SK-MEL-28 melanoma -4.84%
inactive: SNB-75 CNS 38.9% | SNB-19 CNS 17% | PC-3 prostate 34.6%

COc1cc(C(=O)c2cc(C(C)=O)c3ccc(C)cn23)cc(OC)c1OC
inactive: HCT-15 colon 18.9% | HT29 colon 15.6% | SNB-19 CNS 40% | U251 CNS 34% | PC-3 prostate 55.6% | SK-MEL-5 melanoma 36.7% | UACC-62 melanoma 17.2% | LOX IMVI melanoma 34.5% | SK-MEL-28 melanoma 58.1%
active: SNB-75 CNS 6.02%

CCN(CC)CCOc1ccc(C(=C(C)c2ccc(OC)cc2)c2ccc(OCCN(CC)CC)cc2)cc1
active: HCT-15 colon -27.1% | HT29 colon -28.1% | U251 CNS -44.5% | SK-MEL-5 melanoma -94.1% | UACC-62 melanoma -81.6% | LOX IMVI melanoma -77.9% | SK-MEL-28 melanoma -83.7%
inactive: SNB-75 CNS 30.5% | SNB-19 CNS 11.9% | PC-3 prostate 17%

Cn1ncc2c(C(=O)c3ccc(F)cc3)nc(C(C)(C)C)nc21
inactive: HCT-15 colon 97.7% | HT29 colon 104% | SNB-75 CNS 89.6% | SNB-19 CNS 95.4% | U251 CNS 98.6% | PC-3 prostate 92.5% | SK-MEL-5 melanoma 100% | UACC-62 melanoma 98% | LOX IMVI melanoma 95.7% | SK-MEL-28 melanoma 98%

CCCCN1C(=O)/C(=c2\sc3n(c2=O)C2C(NN=3)N(CC)C(=O)N2CC)c2cc(C)ccc21 (stereo not given)
inactive: HCT-15 colon 86.2% | HT29 colon 102% | SNB-75 CNS 87.9% | SNB-19 CNS 93.3% | U251 CNS 98.3% | PC-3 prostate 95.8% | SK-MEL-5 melanoma 92.8% | UACC-62 melanoma 71.6% | LOX IMVI melanoma 78.8% | SK-MEL-28 melanoma 102%

CC(=O)c1cc(C(=O)N2c3ccccc3Sc3ccccc32)n2c1ccc1ccccc12
inactive: HCT-15 colon 41.6% | HT29 colon 30% | SNB-75 CNS 38.7% | SNB-19 CNS 57.8% | U251 CNS 48.6% | PC-3 prostate 46.1% | SK-MEL-5 melanoma 44.1% | UACC-62 melanoma 33.9% | LOX IMVI melanoma 58.9% | SK-MEL-28 melanoma 61.1%

Fc1cccc(Cl)c1/C=N/Nc1nc(N/N=C/c2c(F)cccc2Cl)nc(N2CCCCC2)n1
inactive: SNB-75 CNS 37.5% | SNB-19 CNS 25.8% | U251 CNS 26.8% | PC-3 prostate 18.7% | UACC-62 melanoma 18.3% | LOX IMVI melanoma 19.6% | SK-MEL-28 melanoma 44.9%
active: HCT-15 colon 3.94% | HT29 colon 3.5% | SK-MEL-5 melanoma -59.1%

CCCCCCCCCC(=O)NC(C)(C)C(=O)N1CCC[C@H]1C(=O)N[C@@H](CC(C)C)C(=O)N[C@@](C)(CC)C(=O)N[C@@H](CCC(N)=O)C(=O)N[C@H](CCC(N)=O)C(=O)NC(C)(C)C(=O)NC(C)(C)C(=O)N[C@@H](CCC(N)=O)C(=O)N[C@H](CC(C)C)C(=O)N[C@H](CO)CC(C)C
-79.6% (active) and 23.1% (inactive): HCT-15 colon
active: HT29 colon -51.5% and -46.3% | SNB-75 CNS -66.3% and -94% | SNB-19 CNS -96.3% and -99% | U251 CNS -92% and -81.5% | PC-3 prostate -94.1% and -55.4% | SK-MEL-5 melanoma -96.7% and -93.7% | UACC-62 melanoma -96.7% and -91.7% | LOX IMVI melanoma -91.5% and -88.4% | SK-MEL-28 melanoma -97.9% and -99.9%

c1ccc(-c2cn3c(-c4c[nH]c5ccccc45)csc3n2)cc1
inactive: HCT-15 colon 85.6% | HT29 colon 63% | SNB-75 CNS 80.9% | SNB-19 CNS 59.7% | U251 CNS 61% | PC-3 prostate 43.2% | SK-MEL-5 melanoma 81% | UACC-62 melanoma 49.6% | LOX IMVI melanoma 83.7% | SK-MEL-28 melanoma 71.9%

Cc1ccc(C(=O)Nc2ccc(CNCCN3CCOCC3)c(C(F)(F)F)c2)cc1C#Cc1cnc2cccnn12
active: HCT-15 colon 7.26% | HT29 colon 2.36% | SNB-75 CNS -18% | U251 CNS 6.06% | SK-MEL-5 melanoma -85.9% | LOX IMVI melanoma -85.6% | SK-MEL-28 melanoma -6.46%
inactive: SNB-19 CNS 36.6% | PC-3 prostate 19.3% | UACC-62 melanoma 15.1%

O=C(Nc1ccc(Cl)c(C(F)(F)F)c1)Nc1ccc2oc(=O)ccc2c1
active: LOX IMVI melanoma 1.96%
inactive: HCT-15 colon 16.6% | HT29 colon 65.4% | SNB-75 CNS 58.6% | SNB-19 CNS 28.5% | U251 CNS 31.3% | PC-3 prostate 10.6% | SK-MEL-5 melanoma 41.4% | UACC-62 melanoma 27.9% | SK-MEL-28 melanoma 66.7%

COc1ccc(NC2=C(Br)C(=O)C(C)=C(C)C2=O)cc1OC
inactive: HCT-15 colon 97.9% | HT29 colon 111% | SNB-75 CNS 77.1% | SNB-19 CNS 84.9% | U251 CNS 84% | PC-3 prostate 69.7% | SK-MEL-5 melanoma 69.7% | UACC-62 melanoma 88% | LOX IMVI melanoma 73.7% | SK-MEL-28 melanoma 112%

Nc1cc(C(=O)N/N=C\c2ccc(OC(F)F)c(OC3CCCC3)c2)nn1CC(O)c1ccccc1 (stereo not given)
inactive: HCT-15 colon 99.1% | HT29 colon 98.2% | SNB-75 CNS 84.1% | SNB-19 CNS 96.4% | U251 CNS 94.7% | PC-3 prostate 80.7% | SK-MEL-5 melanoma 97.1% | UACC-62 melanoma 89.4% | LOX IMVI melanoma 99.1% | SK-MEL-28 melanoma 115%

Cc1csc(/N=C(N)/N=C(\N)c2cccc(Br)c2)n1
inactive: HCT-15 colon 67% | HT29 colon 97.4% | SNB-75 CNS 72.8% | SNB-19 CNS 79.2% | U251 CNS 91.5% | PC-3 prostate 87.9% | SK-MEL-5 melanoma 97.6% | UACC-62 melanoma 74.5% | LOX IMVI melanoma 90.4% | SK-MEL-28 melanoma 92.1%

C#CCN(C)CCCOc1ccc(NCc2ccc(C(=O)NO)cc2)cc1Cl
inactive: HCT-15 colon 20% | HT29 colon 16.2% | SNB-75 CNS 10.4% | SNB-19 CNS 35.2% | U251 CNS 20% | PC-3 prostate 29.4% | LOX IMVI melanoma 10.6% | SK-MEL-28 melanoma 24%
active: SK-MEL-5 melanoma 9.67% | UACC-62 melanoma -6.34%

COc1cc2cc(Oc3ccc(NC(=O)Nc4ccc(F)c(C(F)(F)F)c4)cc3)c(C)nc2cc1OCCN(C)C
inactive: HCT-15 colon 29.2% | HT29 colon 66.5% | SNB-75 CNS 98.8% | SNB-19 CNS 99.8% | U251 CNS 100% | PC-3 prostate 92% | SK-MEL-5 melanoma 90.9% | UACC-62 melanoma 106% | LOX IMVI melanoma 54% | SK-MEL-28 melanoma 81%

Cn1cc(C2=C(c3coc4cc(Br)ccc34)C(=O)NC2=O)c2ccccc21
inactive: HCT-15 colon 37.3% | HT29 colon 51.7% | SNB-75 CNS 10.5% | SNB-19 CNS 90.7% | U251 CNS 83.7% | PC-3 prostate 69.3% | SK-MEL-5 melanoma 89.6% | UACC-62 melanoma 60.1% | LOX IMVI melanoma 69.2% | SK-MEL-28 melanoma 88.6%

CN1CCN(Cc2ccc(NC(=O)c3cncc(C#Cc4cnc5ccc(OCCCS(C)(=O)=O)nn45)c3)cc2C(F)(F)F)CC1
active: HCT-15 colon 3.14% | HT29 colon -10.8% | SNB-75 CNS -91.7% | SNB-19 CNS 1.67% | U251 CNS -4.26% | PC-3 prostate 1.61% | SK-MEL-5 melanoma -57% | UACC-62 melanoma -57.3% | LOX IMVI melanoma -82.6% | SK-MEL-28 melanoma -21.8%
